# Laboratory results reported in PubChem BioAssay (NCATS).
# Several values for one entry are separate records, joined by “and”; a condition that tells them apart may be missing. Identical values can stand only once. Inconclusive results are not listed. A call without a number means that no potency is given here. More than one record can exist for a structure, and the calls need not agree. Activity calls are given as the source filed them. Calls come from the whole dose curve; as a rule, active = well fitted curve in the direction sought with a large enough effect; inconclusive = small, poorly fitted or top-dose-only effect, or another doubt; inactive = no such curve, though single readings can be large; an effect the other way counts as inactive or inconclusive.
# Legend:
# [1] = molecular target: Glutathione peroxidase 1 (Homo sapiens) (UniProt P07203); assay: Primary qHTS Assay for Inhibitors of Recombinant Selenoprotein Glutathione Peroxidase 1 (GPX1) (AID 1845191); note: nearly all actives have a fitted effect of over 65% in size; note: potency is the fitted concentration of half-maximal effect
# In short: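 GR-coupled assay: compounds preincubated 30 min at room temperature with GPX1, then reaction started with CHP; final 10 nM GPX1, 1 mM GSH, 0.5 mM CHP, 0.5 mM NADPH, 100 nM GR, 0.01% BSA, pH 7.5 Tris buffer. NADPH fluorescence (340/450 nm) read at 0 and 15 min.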
# [2] = molecular target: Phospholipid hydroperoxide glutathione peroxidase GPX4 (Homo sapiens) (UniProt P36969); assay: Primary qHTS Assay for Inhibitors of Recombinant Selenoprotein Glutathione Peroxidase 4 (GPX4) (AID 1845192); note: nearly all actives have a fitted effect of over 65% in size; note: potency is the fitted concentration of half-maximal effect
# In short: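 GR-coupled assay: recombinant GPX4 preincubated 30 min with compound at room temperature; final 200 nM GPX4, 1 mM GSH, 0.5 mM cumene hydroperoxide, 0.5 mM NADPH, 100 nM GR, 0.01% BSA, pH 7.5 Tris. NADPH fluorescence (340/450 nm) read at 0 and 15 min.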
# [3] = molecular target: Luciferin 4-monooxygenase (Photinus pyralis) (UniProt P08659); assay: Primary firefly luciferase (FLuc) qHTS assay for identification of artifact compounds. (AID 1845220); note: nearly all actives have a fitted effect of over 60% in size
# In short: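 Titrated compounds were incubated 15 min at RT, protected from light, with luciferin and ATP at 10 uM; reaction started with 10 nM FLuc, luminescence imaged at 5 min, and concentration-response fitted by Hill equation.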
# [4] = Primary fluorescence-based thiol-reactive (MSTI) qHTS assay for identification of artifact compounds. (AID 1845221); note: nearly all actives have a fitted effect of over 65% in size; note: potency is the fitted concentration of half-maximal effect
# In short: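 Probe: MSTI 4 uM, PBS pH 7.4, 2% DMSO. Incubation 1 h, RT, light-protected. Readout fluorescence 525/598 nm.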
# [5] = tested on: Nanoluciferase (engineered Oplophorus gracilirostris luciferase); assay: Primary Nanoluciferase (NLuc) qHTS assay for identification of artifact compounds. (AID 1845222);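 note: NLuc secreted into diluted conditioned medium of S16 cells; series mostly up to about 54 µM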
# In short: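 qHTS format, against NLuc in S16 cell-conditioned medium. Nano-Glo substrate 1:100 was added after 15 min at room temperature. Luminescence was taken after a further 5 min.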
# Sequence of Glutathione peroxidase 1 (Homo sapiens) (P07203 whole entry, looked up): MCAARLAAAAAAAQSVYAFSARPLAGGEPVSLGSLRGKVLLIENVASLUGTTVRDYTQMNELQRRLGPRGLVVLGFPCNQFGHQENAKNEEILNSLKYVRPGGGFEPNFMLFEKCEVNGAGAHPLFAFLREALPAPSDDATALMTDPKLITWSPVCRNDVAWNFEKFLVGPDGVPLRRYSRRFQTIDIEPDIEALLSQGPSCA
# Sequence of Phospholipid hydroperoxide glutathione peroxidase GPX4 (Homo sapiens) (P36969 whole entry, looked up): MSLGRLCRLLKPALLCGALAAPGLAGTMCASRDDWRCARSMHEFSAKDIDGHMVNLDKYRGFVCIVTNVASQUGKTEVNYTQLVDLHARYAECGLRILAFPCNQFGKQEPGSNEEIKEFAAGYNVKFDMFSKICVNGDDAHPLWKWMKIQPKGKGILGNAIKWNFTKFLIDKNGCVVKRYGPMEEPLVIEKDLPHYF
Structure (SMILES),Potency [1],Potency [2],Potency [3],Potency [4],Potency [5]
CC(C)(C)COc1ccc(-n2cc(C(=O)O)cn2)cc1C#N,inactive,inactive,–,–,–
CC(=O)OC1C(C)OC(Oc2c(-c3ccc(O)cc3)oc3cc(O)cc(O)c3c2=O)C(O)C1OC(C)=O (stereo not drawn),inactive,inactive,–,–,–
O=c1c(-c2ccc(O)cc2)coc2cc(O)ccc12,inactive,inactive,–,–,–
CC(C)OC(=O)C(C)(C)Oc1ccc(C(=O)c2ccc(Cl)cc2)cc1,inactive,inactive,–,–,–
O=c1c(O)c(-c2ccc(O)cc2)oc2cc(O)cc(O)c12,inactive,inactive,–,–,–
O=C(O)C(O)Cc1ccc(O)c(O)c1 (stereo not drawn),inactive,inactive,–,–,–
Oc1ccc(C2CCN(c3ccnc4ccccc34)CC2)cc1O,inactive,inactive,–,–,–
Cc1cnc(C(=O)O)c[n+]1[O-],inactive,inactive,–,–,–
CCOC(CN1C(=O)[C@](CC(=O)Nc2ccc(C)cc2)(NC(=O)Nc2ccc(C)cc2)c2ccccc21)OCC,inactive,inactive,–,–,–
CC(C)(Cc1ccc2ccccc2c1)NC[C@@H](O)COc1cccc(Cl)c1C#N,inactive,inactive,–,–,–
Nc1ncnc2c1nc(Cl)n2[C@@H]1O[C@H](CO)[C@@H](O)[C@@H]1O,inactive,inactive,–,–,–
Cc1ccc(C(C)(O)c2nc3ccccc3s2)c(C)c1 (stereo not drawn),inactive,inactive,–,–,–
O=c1cc(-c2ccccc2)oc2cc(O)cc(O)c12,inactive,inactive,–,–,–
CN(C)Cc1cccc(N=C(c2ccccc2)c2c(O)[nH]c3cc(C(=O)N(C)C)ccc23)c1,inactive,inactive,–,–,–
CC(C(=O)O)c1ccc(-c2ccccc2)c(F)c1 (stereo not drawn),inactive,inactive,–,–,–
CN1C[C@H]2c3ccccc3Oc3ccc(Cl)cc3[C@@H]2C1,inactive,inactive,–,–,–
c1ccc2c(-c3cnn4cc(-c5ccc(N6CCNCC6)cc5)cnc34)ccnc2c1,inactive,inactive,–,–,–
N#CC1(c2ccc(NC(=O)c3cccnc3NCc3ccncc3)cc2)CCCC1,inactive,inactive,–,–,–
CC(C)C(C)C=CC(C)C1CCC2C3=CC=C4CC(O)CCC4(C)C3CCC21C (stereo not drawn),inactive,inactive,–,–,–
O=C(Nc1ccccc1Br)N[C@@H]1CCN(c2ccc(C(F)(F)F)cn2)C1,inactive,inactive,–,–,–
COc1ccc(-n2c(C)c([N+](=O)[O-])c3ccc(O)cc32)cc1,inactive,inactive,–,–,–

Structure (SMILES),Potency [1],Potency [2],Potency [3],Potency [4],Potency [5]
O=C(Nc1cc(Cl)cc2c1[nH]c1cnccc12)c1cccnc1,inactive,inactive,–,–,–
O=c1cc(-c2cccc3c2Sc2ccccc2S3)oc(N2CCOCC2)c1,inactive,inactive,–,–,–
Nc1ncnc2ccccc12,inactive,inactive,–,–,–
CCOc1ccc(Nc2nc(-c3c(C)nc4ccccn34)cs2)cc1,inactive,inactive,inactive,2670 nM (active),inactive
COc1ccc(-c2coc3cc(O)cc(O)c3c2=O)cc1,inactive,inactive,–,–,–
CC(C)(C)C(=O)Oc1ccc2c(c1)nc(NC(=O)c1cccc([N+](=O)[O-])c1)n2CCCO,inactive,inactive,–,–,–
c1cc(-c2sc(-c3ccncc3)c(-c3ccncc3)c2-c2ccncc2)ccn1,inactive,inactive,–,–,–
CC(C)(C(=O)NCC(F)(F)C(F)(F)F)C(=O)N[C@@H]1C(=O)Nc2ccccc2-c2ccccc21,inactive,inactive,–,–,–
COc1cc(NC(=O)c2ccc(-c3ccc(Cl)cc3)o2)cc(OC)c1,inactive,inactive,–,–,–
CN1[C@@H]2CCC[C@@H]1CC(NC(=O)c1nn(C)c3ccccc13)C2 (stereo partly drawn),inactive,inactive,–,–,–
Cc1ccc(/C=N/NC(=O)c2ccccc2Oc2ccccc2)o1,inactive,inactive,–,–,–
O=C(N[C@@H](c1ccccc1)[C@@H]1CCCCN1)c1cccc(C(F)(F)F)c1Cl,inactive,inactive,–,–,–
Clc1cc(Cl)cc(CNc2ncncc2-c2ccc3c(c2)OCO3)c1,inactive,inactive,–,–,–
COc1cc2nc(-c3ccc(N4CCN(C)CC4)cc3)nc(NCCN3CCOCC3)c2cc1OC,inactive,–,inactive,inactive,inactive
O=C(CCCCCCC(=O)Nc1ccccc1)NO,inactive,inactive,inactive,–,inactive
O=c1[nH]cnc2c1ncn2[C@H]1CC[C@@H](CO)O1,inactive,inactive,inactive,inactive,inactive
COc1cc2ncnc(-n3nc(-c4ccccn4)nc3N)c2cc1OC,inactive,inactive,inactive,inactive,inactive
CC(C)(C)Cn1c(N)nc2ccc(-c3[nH]c(C(C)(C)C)nc3-c3ccc(F)cc3)nc21,16100 nM (active),inactive and 9.04 µM (active),inactive,1890 nM (active),inactive
O=C(CCN1CCN(C(=O)OCc2cc(Cl)cc(Cl)c2)CC1)c1ccc2[nH]c(=O)oc2c1,inactive,inactive,inactive,inactive,inactive
CCn1c(C(=O)N(C2CC2)C2CC2)cc2c3c(ncn3C)c(Nc3cc(C)n(C)n3)nc21,inactive,inactive,inactive,–,inactive
CC(=O)Nc1ccc([C@H](C)C(=O)Nc2ncc(C(C)C)s2)cc1,inactive,inactive,inactive,inactive,inactive
